The source of these data is PubChem BioAssay (NCATS).

Inconclusive results are not listed. Calls of active or inactive are those of the source. The call rests on the fitted dose curve; in most records, active means well fitted cell-killing curve with a large enough effect; inconclusive means small, poorly fitted or top-dose-only effect, or effect the other way; inactive means no such curve, though single readings can be large or run the other way.
Potency means the concentration at half of the fitted maximal effect.

The test in a line: Quantitative High-Throughput drug screen in 47 multiple myeloma cell lines against the NCATS MIPE library collection: ARD_JJKsccE7 cell viability assay (AID 1918929). Conditions: ARD myeloma cell line viability, CellTiter-Glo, 48 h; series mostly up to 45.8 µM; viability: at the top concentration. From the text:
PI: Beverly A. Mock Ph.D.
Laboratory of Cancer Biology and Genetics,
Center for Cancer Research, National Cancer Institute,
National Institute of Health, Bethesda, Maryland
Drug resistance and disease progression are common in multiple myeloma (MM) patients, underscoring the need for new therapeutic combinations. […] We hypothesized that effective combinations would reduce MYC expression and enhance p16 activity. […] These preclinical data identify potentially useful drug combinations for evaluation in drug-resistant MM and reveal potential mechanisms of combined drug sensitivity.
Described herein is the primary MIPE qHTS used to cherrypick compounds. Validated compounds were then further tested for potential synergistic activiy.
[1] Peat TJ, Gaikwad SM, Dubois W, Gyabaah-Kessie N, Zhang S, Gorjifard S, Phyo Z, Andres M, Hughitt VK, Simpson RM, Miller MA, Girvin AT, Taylor A, Williams D, D'Antonio N, Zhang Y, Rajagopalan A, Flietner E, Wilson K, Zhang X, Shinn P, Klumpp-Thomas C, McKnight C, Itkin Z, Chen L, Kazandijian D, Zhang J, Michalowski AM, Simmons JK, Keats J, Thomas CJ, Mock BA. Drug combinations identified by high-throughput screening promote cell cycle transition and upregulate Smad pathways in myeloma. Cancer Lett. 2023 Aug 1;568:216284. doi: 10.1016/j.canlet.2023.216284. Epub 2023 Jun 24. PMID: 37356470; PMCID: PMC10408729.
SEQUENCE No. (e.g., 1, 2, 3, etc.); […] (e.g., Cells, Incubation, Reagent, etc.); VALUE and DESCRIPTION.
1; Cells; 5 uL; white, solid bottom 1536-well Greiner assay plate.
2; Compounds; 23 nL; Kalypsis pin tool (Wako USA) equipped with a 1536-well pin head to transfer to the assay plates.
3; Incubation; 48 hours; 37C incubation.
4; Reagent;5uL; CellTiter Glo (Promega).
5; Detector; 425V; Luminescence; Viewlux PerkinElmer.
NOTES (numbers refer to Sequence numbers above)
1. The cell-based screening methods employed in this study were like those previously published. Briefly, the corresponding myeloma cell lines were screened in 1,536-well plates with 500 cells, 5-uL per well for inhibition of cell viability (assessed by measuring ATP levels with CellTiterGlo).
2. NCATS MIPE 4.0 library of approved and investigational drugs were added using the Kalypsis pin tool. Wells treated with DMSO only for 100% viability and media only wells for 0% viability were used as controls.
3. The assay plates were covered and incubated for 48 hours in a 37C, 5% CO2 incubator with controlled humidity.
4. After 48 hours, CellTilter-GloTM luminescent substrate mix (Promega) reagent was added to the assay plate and plates we incubated for 5 min at room temperature.
5. Signal was measured as median relative luminescence units on a ViewLux (PerkinElmer) multiplate reader.
[1] Heske CM, Davis MI, Baumgart JT, Wilson K, Gormally MV, Chen L, Zhang X, Ceribelli M, Duveau DY, Guha R, Ferrer M, Arnaldez FI, Ji J, Tran HL, Zhang Y, Mendoza A, Helman LJ, Thomas CJ. Matrix Screen Identifies Synergistic Combination of PARP Inhibitors and Nicotinamide Phosphoribosyltransferase (NAMPT) Inhibitors in Ewing Sarcoma. Clin Cancer Res. 2017 Dec 1;23(23):7301-7311. doi: 10.1158/1078-0432.CCR-17-1121. Epub 2017 Sep 12. PMID: 28899971; PMCID: PMC6636827.
Take `Nc1ccccc1NC(=O)c1ccc(CNC(=O)OCc2cccnc2)cc1`: the Potency was 0.935 µM (active).
Consider `CN(c1ncccc1CNc1nc(Nc2ccc3c(c2)CC(=O)N3)ncc1C(F)(F)F)S(C)(=O)=O`, for which the Potency is 2.64 µM (active).
For `C1=CCOCc2cc(ccc2OCCN2CCCC2)Nc2nccc(n2)-c2cccc(c2)OCC1`, the Potency is 1.87 µM (active).
The same measure, in the same setting: in the case of `CCn1cc(-c2ccnc3[nH]c(-c4cccc(CN(C)C)c4)cc23)c(-c2ccc(NC(=O)N(C)C)cc2)n1` it was 8.33 µM (active); in that of `CC(C)(C)c1cnc(CSc2cnc(NC(=O)C3CCNCC3)s2)o1`, 0.235 µM (active).
On to `c1cc(-c2cnn3cc(-c4ccc(OCCN5CCCCC5)cc4)cnc23)ccn1`, for which the viability (commonly a read-out of living cells in per cent, often relative to untreated cells) is 105% (inactive).
Still for that read-out and setting: the result for `CC(C)c1nn(-c2c(Cl)cccc2Cl)c2nc(Cc3ccc(OCCO)cc3)[nH]c(=O)c12` reads 140% (inactive); that for `CC(C)(C)NC(=O)[C@H]1CN(Cc2cccnc2)CCN1C[C@@H](O)C[C@@H](Cc1ccccc1)C(=O)N[C@H]1c2ccccc2C[C@H]1O`, 145% (inactive).
For the compound `Cc1cc(Nc2cc(N3CCN(C)CC3)nc(C=Cc3ccccc3)n2)n[nH]1`, the Potency is 13.6 µM (active).
Turning to `O=C(c1cncc(Br)c1)N1CCC(N2CCCC2)CC1`, the “viability” value was 126% (inactive).
With `CN(C)c1nc(Cc2ccc(NC(=O)c3ccc4ccccc4c3)cc2)nc(Cl)c1CC(=O)O`, the “viability” value was 121% (inactive).
Regarding `CCOc1ccccc1OCCNC(C)Cc1ccc(OC)c(S(N)(=O)=O)c1` (stereo not given), the “viability” value is 112% (inactive).
`CC(=O)c1c(C)c2cnc(Nc3ccc(N4CCNCC4)cn3)nc2n(C2CCCC2)c1=O`: the Potency was 14.8 µM (active).
Take `Nc1nc(NCCNc2ncc(-n3ccnc3)c(-c3ccc(Cl)cc3Cl)n2)ccc1[N+](=O)[O-]`: the Potency is 6.62 µM (active).
For `CC(C)(O)CCc1ccc(OCc2cc(-c3cccc(OC(F)F)c3)c3ncccc3c2)cc1`, the “viability” value was 120% (inactive).
As for `Nc1nc(Nc2ccc(S(N)(=O)=O)cc2)nn1C(=O)c1c(F)cccc1F`, the Potency is 5.26 µM (active).
On the same count and under the same terms, in the case of `COc1cccc2c(NCc3ccccc3)nc(-n3c(N)nc4ccccc43)nc12` it was 4.69 µM (active); in that of `CC1(C)CCC(c2ccc(Cl)cc2)=C(CN2CCN(c3ccc(C(=O)NS(=O)(=O)c4ccc(N[C@H](CCN5CCOCC5)CSc5ccccc5)c(S(=O)(=O)C(F)(F)F)c4)cc3)CC2)C1`, 2.64 µM (active); in that of `CC(C)c1cc(C(=O)N2Cc3ccc(CN4CCN(C)CC4)cc3C2)c(O)cc1O`, 0.0935 µM (active).
For `CNC(=O)c1ccc(N2C(=S)N(c3cnc(C#N)c(C(F)(F)F)c3)C(=O)C23CCC3)cc1F`, the Potency is 2.09 µM (active).
As to `Nc1ccc(S(=O)(=O)Nc2ncccn2)cc1`, the “viability” value was 132% (inactive).
With `Cc1cc(Nc2cc(NC(=O)c3c(Cl)cccc3Cl)ccn2)nc(N)n1`, the Potency was 0.209 µM (active).
Still for that read-out and setting: in the case of `O=C(O)c1ccc2cc(-c3ccc(O)c(C45CC6CC(CC(C6)C4)C5)c3)ccc2c1` it was 5.26 µM (active); in that of `CN(C)CCCN=c1c2ccccc2n(C)c2[nH]c(=O)n(C)c(=O)c12`, 5.26 µM (active).
In the case of `COc1cccc(Nc2c(C(N)=O)cnc3c(C)cc(S(=O)(=O)c4cccc(C(=O)N(C)C)c4)cc23)c1`, the Potency was 12.9 µM (active).
On to `O=C(CCCCCCNC(=O)c1cnc(N(c2ccccc2)c2ccccc2)nc1)NO`, for which the Potency is 4.69 µM (active).
`C=CCn1c(=O)c2cnc(Nc3ccc(N4CCN(C)CC4)cc3)nc2n1-c1cccc(C(C)(C)O)n1`: the Potency is 0.264 µM (active).
`COc1cc2c(Oc3ccc(NC(=O)C4(C(=O)Nc5ccc(F)cc5)CC4)cc3F)ccnc2cc1OCCCN1CCOCC1`: the Potency is 2.64 µM (active).
As to `Cc1ccc(S(=O)(=O)Nc2cc(Cl)ccc2C(=O)Nc2nc(-c3ccccc3)cs2)cc1`, the Potency is 7.43 µM (active).
Take `CC(=O)Nc1nc(C)c(-c2ccc(Cl)c(S(=O)(=O)NCCO)c2)s1`: the Potency was 0.418 µM (active).
Still for that read-out and setting: in the case of `COc1cc(OC2CCN(C)CC2)ccc1Nc1ncc2c(n1)n(C1CCCC1)c(=O)n2C` it was 9.35 µM (active).
As to `CC(C)c1noc(N2CCC(COc3ccc(-c4ccc(S(C)(=O)=O)cc4)nc3)CC2)n1`, the “viability” value is 131% (inactive).
On to `CN(C1CCc2c(c3ccccc3n2CC(=O)O)C1)S(=O)(=O)c1ccc(F)cc1` (stereo not given), for which the Potency was 5.26 µM (active).
Regarding `CC(=O)SC[C@@H](C)C(=O)N1CCC[C@H]1C(=O)N[C@@H](Cc1ccccc1)C(=O)O`, the “viability” value was 135% (inactive).
Regarding `CC(C)CC(=O)Nc1n[nH]c2c1CN(C(=O)C1CCN(C)CC1)C2(C)C`, the Potency is 1.32 µM (active).
Take `CNC(=O)c1ccccc1Nc1nc(Nc2ccc(N3CCOCC3)cc2OC)ncc1Cl`: the Potency is 0.0935 µM (active).
For `COc1ccc(-c2cc3c(C)nc(N)nc3n(C3CCC(OCCO)CC3)c2=O)cn1` (stereo not given), the Potency was 0.187 µM (active).
For the compound `CC1=C(CO)C(=O)O[C@@H]([C@@H](C)[C@H]2CC[C@H]3[C@@H]4C[C@H]5O[C@]56[C@@H](O)C=CC(=O)[C@]6(C)[C@@H]4CC[C@]23C)C1`, the “viability” value was 145% (inactive).
Consider `CN1CC[C@@H](c2c(O)cc(O)c3c(=O)cc(-c4ccccc4Cl)oc23)[C@@H](O)C1`, for which the Potency is 0.0469 µM (active).
`CC(C)C[C@H](NC(=O)CNC(=O)c1cc(Cl)ccc1Cl)B(O)O`: the Potency was 0.0743 µM (active).
